We go through 1 sequence from US20210230599, “STEM-LOOP COMPOSITIONS AND METHODS FOR INHIBITING INTERLEUKIN-8” (VITRISA THERAPEUTICS, INC., published 2021).

The target of the assay is Interleukin-8 (IL8, CXCL8), C-terminal His-tagged (Homo sapiens, UniProt P10145 SEQ:1-72). In words: competition; competition TR-FRET; deletion at position 16. The following applies: tags: C-terminal 6xHis (Sino Biological); ssRNA; 2'-F G, 2'-OMe A/C/U, 5' C6NH2, 3' idT. Here is the method:
Activity of each of these variants were tested using a time resolved competition TR-FRET assay in which the labeled parent Aptamer 3 was competed with increasing concentrations of unlabeled variants for binding to IL8 (FIG. 14). Briefly, 2-fold dilutions of thermally equilibrated aptamers were made in TR-FRET Buffer (50 mM MOPS, pH 7.4, 125 mM NaCl, 5 mM KCl, 50 μM CHAPS, 0.1 mg/mL BSA, 1 mM CaCl₂, and 1 mM MgCl₂). 5 μL of aptamer or control solution was added to 5 μl mix of 10 nM C-terminal His-tagged-IL8, 60 nM ALEXA FLUOR® 647-labeled Aptamer, and 5 nM anti-His-Eu (Perkin Elmer) in a black wall low volume 384 well plate (Greiner). For control, 5 μl of 1000-fold excess of unlabeled parent aptamer or 5 μl TR-FRET buffer alone was added to the mix of ALEXA FLUOR® 647-labeled aptamer, His-IL8, and anti-His-Eu. The plate was covered with a plate seal and subsequently incubated in the dark for 1 hour at room temperature. The plate was read on a Biotek CYTATION™ 5 plate reader. Samples were excited at 330 nm and fluorescent values were collected at 665 nm. Data analysis was performed by subtracting the background value and plotting as percent inhibition, normalized to baseline in the absence of competitor. […]
A general note: Time-resolved FRET reads energy transfer from a long-lived donor to a nearby acceptor.
Sequence UGAUGACGGUAGAUUUGGGUAGAGUGACCGCAUCU came in with a binding signal of about 5 fold worse than Aptamer 3.
